Source: PubChem
In the library only some 3.8% were active in any assay of this set; here they are far more common.
TGFb inhibitor: TGF-b pathway inhibition | HepG2 CAGA-GFP TGF-b/SMAD3 reporter, GFP fluorescence, 18 h; TGF-beta stimulated, 500 pg/mL final | Potency, µM (highest dose often 46.1 µM), for the others: top-dose activity, negative = inhibition, usual class: inhibitors | 1.2% of 410,000 active | AID 588855; also: % is scaled to controls: 0 for no effect and ±100 for the full control effect; nearly all actives have a fitted effect of over 65% in size
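Smad-responsive CAGA-GFP expression was quantified in HEPG2 cells exposed to compounds and 500 pg/mL final TGF-beta for 18 h at 37 degrees C; unstimulated wells defined full inhibition.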
Nrf2 block: blocks Nrf2 signaling. A549 ARE-Fluc reporter, luciferase luminescence, 18-24 h. Potency, µM (doses to about 46 µM), inactives show at the highest dose activity change, negative = inhibition, hits mostly inhibitors. 2.1% of 360,000 active; also: % is scaled to controls: 0 for no effect and ±100 for the full control effect; nearly all actives have a fitted effect of over 60% in size
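Nrf2 activity is the BugLite luminescence, read 15 min after reagent at room temperature, following CellTiter-Fluor cytotoxicity readout (30 min, 37C). Compound titrations were applied for 18-24 h to 5000 A549 ARE_Fluc cells/well in 5% FBS OPTI-MEM.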
A549 tox: A549 cytotoxicity, counter-screen for Nrf2 inhibitors; 0.16% of 390,000 active; A549 ARE-Fluc cells, CellTiter-Fluor viability, 18-24 h; Potency, µM (doses to about 46 µM), inactives show at the highest dose activity change, negative = cytotoxicity, usual class: inhibitors; also: % is scaled to controls: 0 for no effect and ±100 for the full control effect
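A549 ARE-Fluc cells in 5% FBS OPTI-MEM, 5000 cells/well, rested 2 h then exposed to compounds in concentration-response for 18-24 h at 37 °C. Viability by CellTiter-Fluor fluorescence (Ex 405/Em 525) after 30 min; luciferase luminescence (BugLite, 15 min, RT) read afterwards.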
HepG2 tox: counter-screen for TGF-b inhibitors: cytotoxicity in HepG2 cells; 0.76% of 410,000 active; AID 588856; Potency, µM (doses to about 46.1 µM), inactives show at the top dose activity change, negative = cytotoxicity, usual class: cytotoxic; HepG2 CAGA-GFP viability, ATP luminescence, 18 h
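HepG2 CAGA-GFP cells (1000/well, DMEM with 1% FBS) received compound, then TGF-beta at 500 pg/mL final, and were incubated 18 hours at 37 degrees C. Viability was read by CellTiter-Glo luminescence. Media-only wells were set as complete cell-killing and DMSO as no toxicity.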
ATXN viability: viability counter-screen for ATXN expression inhibitors. 0.49% of 400,000 active. S2 cells (HEK-293 line with an ATXN2-luciferase reporter) viability, CellTiter-Fluor protease fluorescence, 24 h. Potency, µM (doses to about 56.7 µM), usual class: cytotoxic; also: nearly all actives have a fitted effect of over 40% in size
ATXN2 expr inh: inhibitors of ATXN2 expression. HEK-293 ATXN2-luciferase reporter, luminescence, 24 h. 0.72% of 360,000 active. Potency, µM (series often up to 57 µM), for inactives: at the top dose activity change, negative = inhibition, actives largely listed as inhibitors; also: % is scaled to controls: 0 for no effect and ±100 for the full control effect; nearly all actives have a fitted effect of over 55% in size
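ATXN2-luciferase reporter cells (luciferase flanked by upstream and downstream ATXN2 gene portions) were treated 24 h at 37 °C with compounds at up to 57 uM. SteadyGlo luminescence gave expression; GF-AFC fluorescence gave viability.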
Active calls of the source: *. Calls follow the shape of the dose curve; as a rule, active = well fitted curve in the direction sought with a large enough effect; inconclusive = small, poorly fitted or top-dose-only effect, or another doubt; inactive = no such curve, though single readings can be large; an effect the other way counts as inactive or inconclusive. Potency is read from the fitted curve at half-maximal effect.

Screening COc1ccccc1-c1cc2nc(C)c(CCC(=O)NCCc3ccc(SC)cc3)c(C)n2n1 returned TGFb inhibitor -2%, Nrf2 block inconclusive, A549 tox -22% and HepG2 tox -22%.
Screening CCC(C=C[C@@H]1OC(=O)C=C[C@H]1C)=C[C@H](C)CC=CC(C)=C[C@@H](C)C(=O)[C@@H](C)[C@H](O)[C@@H](C)CC(C)=CC(=O)O returned ATXN2 expr inh 0.13µM*.
Screening COc1ccc(-c2nc(NC(=O)C3CC(=O)N(Cc4ccco4)C3)sc2C)cc1 (stereo not given) returned TGFb inhibitor inconclusive, Nrf2 block 23µM*, A549 tox inconclusive, HepG2 tox -23%, ATXN viability inactive and ATXN2 expr inh -35%.
`COc1cccc(-c2cc(C(=O)Nc3c(C)nn(Cc4ccccc4Cl)c3C)no2)c1` gave TGFb inhibitor inconclusive, Nrf2 block 6.5µM*, A549 tox -9%, HepG2 tox -26%, ATXN viability inconclusive and ATXN2 expr inh -23%.
`Cc1cc(NC(=O)CCCSc2nc(-c3ccco3)cc(C(F)(F)F)n2)n(-c2ccccc2)n1` gave TGFb inhibitor inconclusive, Nrf2 block 26µM*, A549 tox -17%, HepG2 tox -9%, ATXN viability inactive and ATXN2 expr inh -15%.
Screening CC(=O)Nc1cccc(C(=O)N/N=C/c2c[nH]c3ccccc23)c1 returned TGFb inhibitor 12%, Nrf2 block 9%, A549 tox 0%, HepG2 tox -20%, ATXN viability inactive and ATXN2 expr inh 20%.
For COC(=O)c1c(NC(=O)C2COc3ccccc3O2)sc2c1CCN(C(C)=O)C2 (stereo not given) the results were TGFb inhibitor -9%, Nrf2 block 21µM*, A549 tox inconclusive, HepG2 tox 5%, ATXN viability inactive and ATXN2 expr inh -1%.
Screening COc1ccc(CCNC(=O)c2ccc3nc(N4CCCCC4)sc3c2)cc1OC returned TGFb inhibitor -6%, Nrf2 block -26%, A549 tox -1%, HepG2 tox -28%, ATXN viability inconclusive and ATXN2 expr inh inconclusive.
For COc1ccc(NC(=O)Cn2c3ccc(OC)cc3c3nc4n(c(=O)c32)CCS4)cc1 the results were TGFb inhibitor -24%, Nrf2 block 23µM*, A549 tox 0%, HepG2 tox -6% and ATXN viability inactive.
Screening COCCn1c(N)c(C(=O)NCc2cccs2)c2nc3ccccc3nc21 returned TGFb inhibitor inconclusive, Nrf2 block 23µM*, A549 tox 7%, HepG2 tox -12% and ATXN2 expr inh 0%.
Screening O=C(NCCCc1ccc(F)cc1)C1CCC(=O)N(CCCN2CCCC2=O)C1 (stereo not given) returned TGFb inhibitor 0%, Nrf2 block -19%, A549 tox -5%, HepG2 tox -3% and ATXN viability inactive.
CC(C(=O)Nc1ccc(OC(F)(F)F)cc1)N1Cc2ccccc2C1=O (stereo not given) was read as TGFb inhibitor -6%, Nrf2 block -26%, A549 tox -1% and HepG2 tox -11%.
Screening COc1ccc(NC(=O)C2CCCN2S(=O)(=O)c2ccc3nc(-c4ccccc4)[nH]c3c2)cc1 (stereo not given) returned TGFb inhibitor -3%, Nrf2 block -4%, A549 tox 2%, HepG2 tox -10%, ATXN viability inactive and ATXN2 expr inh -8%.
`CCN(CC)S(=O)(=O)c1cccc(S(=O)(=O)c2cccc(S(=O)(=O)N(CC)CC)c2)c1` gave TGFb inhibitor -21%, Nrf2 block 9.2µM*, A549 tox 1%, HepG2 tox -35%, ATXN viability inactive and ATXN2 expr inh -30%.
Screening CC(C)Cc1nc2cc(NS(=O)(=O)N(C)C)cc(C(=O)N3CCOCC3)c2n1C returned ATXN viability inactive.
COc1cccc(NC(=O)c2ccncc2)c1 was read as TGFb inhibitor -20%, Nrf2 block 8%, A549 tox -10%, HepG2 tox -6%, ATXN viability inactive and ATXN2 expr inh 13%.
Cc1ccc(C(=O)NC(=S)/C=C2\N(C)c3ccccc3C2(C)C)cc1 was read as TGFb inhibitor -27%, Nrf2 block 18µM*, A549 tox inconclusive, HepG2 tox -25%, ATXN viability inconclusive and ATXN2 expr inh inconclusive.
`NC(=S)NN=C1c2cc(OCCN3CCOCC3)ccc2-c2ccc(OCCN3CCOCC3)cc21` gave TGFb inhibitor inconclusive, Nrf2 block 16µM*, A549 tox 16µM*, HepG2 tox -60% and ATXN2 expr inh 7.9µM*.
`c1ccc(CN2CCN(c3ncnc4c3[nH]c3ccccc34)CC2)cc1` gave TGFb inhibitor inconclusive, Nrf2 block 15µM*, A549 tox -19%, HepG2 tox -29%, ATXN viability inconclusive and ATXN2 expr inh inconclusive.
For O=C1CN(CC(=O)NC2CCCc3ccccc32)CCN1 (stereo not given) the results were TGFb inhibitor 8%, Nrf2 block 3%, A549 tox -1%, HepG2 tox 3%, ATXN viability inactive and ATXN2 expr inh -4%.
`c1ccc2c(c1)[nH]c1c(N3CCC4(CC3)OCCO4)ncnc12` gave TGFb inhibitor inconclusive, Nrf2 block 13µM*, A549 tox -18%, HepG2 tox -5%, ATXN viability inactive and ATXN2 expr inh -22%.
`O=C1c2ccccc2C(=O)c2c(/C=C/N3CCCCC3)ccnc21` gave TGFb inhibitor inconclusive, Nrf2 block -5%, A549 tox -10%, HepG2 tox 3.5µM*, ATXN viability inconclusive and ATXN2 expr inh inconclusive.
